Results filed as inconclusive are left out. The source made the active and inactive calls. Calls come from the whole dose curve; as a rule, active = well fitted inhibition curve with a large enough effect; inconclusive = small, poorly fitted or top-dose-only effect, or effect the other way; inactive = flat fitted curve, though single readings scatter.
Assay: qHTS for Inhibitors of Plasmodium falciparum (CP250) proliferation (AID 504320);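 note: plate controls were DMSO vehicle for no effect and 0.29 µM artemisinin control for full effect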
Conditions: P. falciparum CP250 in erythrocytes, SYBR Green DNA, 72 h; series mostly up to 6.7 µM; activity change, negative = inhibition: at the top concentration
Procedure, shortened: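 Parasite growth measured as SYBR Green DNA fluorescence (ex 485, em 535 nm) after overnight lysis following 72 h culture at 37 °C, 0.3% parasitemia, 2.5% hematocrit. Values normalized against DMSO and 0.29 uM artemisinin controls, with plate-stack correction.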

SMILES	activity change, negative = inhibition
COC(=O)CCC(=O)OC1(C)C(=O)C2=CN(Cc3ccc(OC)cc3)C(c3ccc(OC)cc3)=CC2=C(Br)C1=O (stereo not given)	-2.1% (inactive)
COC(=O)C1=C(C(=O)OC)[C@@H]2N(C)c3ccc(OC)cc3[C@@]23C[C@@H](C(=O)OC)N(S(=O)(=O)c2ccc4c(c2)OCCN4C)C3=N1	-2.91% (inactive)
C=CCN1c2ccccc2[C@]23C[C@@H](C(=O)OC)N(C(=O)C4CCC4)C2=NC(C(=O)OC)=C(C(=O)OC)[C@H]13	4.44% (inactive)
CCCCc1nc2c(c3c1C[C@H](C)OC3)CN(S(=O)(=O)c1ccc3c(c1)OCCN3C)CC2	4.76% (inactive)
CCCCc1nc2c(c3c1C[C@H](C)OC3)CN(C(=O)Cc1cccc(OC)c1)CC2	1.1% (inactive)
C=CCN1C=C2C(=O)C(C)(OC(=O)CCc3ccccc3)C(=O)C=C2C=C1c1ccc(C#N)cc1 (stereo not given)	3.57% (inactive)
COC(=O)[C@H]1[C@@H](C)N(Cc2ccccc2)C(=O)N[C@H]1c1ccccc1	1.06% (inactive)
COC(=O)CCCC1=CC2=C(c3ccccc3)C(=O)C(C)(OC(=O)C3CCCC3)C(=O)C2=CN1C1CCCC1 (stereo not given)	-1.04% (inactive)
CCN1C(=O)N[C@@H](c2cccc(F)c2)C(C(C)=O)=C1C	0.0952% (inactive)
COC(=O)C1=C(C(=O)OC)[C@@H]2Nc3ccccc3[C@@]23C[C@@H](C(=O)OC)N(S(=O)(=O)c2cccs2)C3=N1	0.102% (inactive)
C[C@@H]1C[C@](C)(C(=O)c2ccc3ccccc3c2)C=C1c1ccc2ccccc2c1	-3.33% (inactive)
COC/C=C/C1=CC2=CC(=O)C(C)(OC(=O)c3cnc4ccccc4n3)C(=O)C2=CN1Cc1ccc2c(c1)OCO2 (stereo not given)	2.69% (inactive)
CC#CCN1c2ccccc2[C@]23CCC(=O)N(CCCOC(C)C)C2=NC(C(=O)OC)=C(C(=O)OC)[C@H]13	1.47% (inactive)
COC(=O)[C@H]1[C@H](CCc2ccccc2)NC(=O)N(Cc2ccccc2)[C@@H]1C	-1.88% (inactive)
COC(=O)C1=C(C(=O)OC)[C@@H]2N(C)c3ccccc3[C@@]23C[C@@H](CO)N(C(=O)c2cc(C)oc2C)C3=N1	-1.32% (inactive)
COC(=O)[C@@]1(C=C2c3ccc(F)cc3[C@@H](OC)[C@@H]2C)[C@@H]2CC=C[C@@H]21	-3.35% (inactive)
COC/C=C/C1=CC2=CC(=O)C(C)(OC(=O)c3cnc4ccccc4n3)C(=O)C2=CN1c1ccc(OC)cc1 (stereo not given)	-18.9% (inactive)
COc1ccc2c(c1)O[C@@H](c1cccc(C(F)(F)F)c1)[C@H](OC(=O)N[C@H]1CCCc3ccccc31)C2=O	-20.3% (inactive)

SMILES	activity change, negative = inhibition
C[C@@H](c1ccccc1)N1C(=O)[C@@H]2[C@H]3[C@H](O)[C@H](O)CC(=NNC(=O)OCc4ccccc4)[C@@H]3CC[C@H]2C1=O	5.3% (inactive)
COC(=O)C1=C(C(=O)OC)[C@@H]2N(Cc3ccccc3)c3ccccc3[C@@]23C[C@@H](C(=O)OC)N(C(=O)COCc2ccccc2)C3=N1	-1.11% (inactive)
C[C@H]1Cc2c(-c3ccccc3)nc3c(c2CO1)CN(C(=O)c1cc(I)ccc1F)CC3	0.61% (inactive)
C=CC1=C2C=C(C3CC3)N(Cc3ccco3)C=C2C(=O)C(C)(OC(=O)c2ccco2)C1=O (stereo not given)	0.895% (inactive)
CC(C)CON=C1C[C@@H](O)[C@@H](O)[C@@H]2[C@H]3C(=O)N(C4CCCCC4)C(=O)[C@@H]3CC[C@H]12	-9.49% (inactive)
CC1(OC(=O)CCc2ccccc2)C(=O)C=C2C=C(c3ccc(C#N)cc3)N(CCc3c[nH]c4ccccc34)C=C2C1=O (stereo not given)	4.75% (inactive)
CCCNC(=O)N1C2=NC(C(=O)OC)=C(C(=O)OC)[C@@H]3Nc4ccccc4[C@]23C[C@H]1C(=O)OC	-0.0723% (inactive)
CCCC[C@]12Cc3cc(OC)c(OC)cc3[C@H](O1)C1=C(O2)C(=O)c2ccccc2C1=O	-12.6% (inactive)
CCOC(=O)OC[C@H]1O[C@H](c2ccccc2)C=C[C@H]1OC(=O)OCC	0.676% (inactive)
O=C(C=Cc1ccc2c(c1)OCO2)c1ccccc1	1.87% (inactive)
CC1(OC(=O)CCc2ccccc2)C(=O)C=C2C=C(c3ccc(C#N)cc3)N(Cc3ccco3)C=C2C1=O (stereo not given)	1.89% (inactive)
COC(=O)C1=C(C(=O)OC)[C@@H]2N(C)c3ccccc3[C@@]23C[C@@H](C(=O)OC)N(S(=O)(=O)c2ccc(OC)cc2)C3=N1	-2.46% (inactive)
CCN1C(=O)N[C@H](c2ccc(Br)cc2)C(C(=O)OC)=C1C	1.4% (inactive)
COC(=O)CCC(=O)OC1(C)C(=O)C2=CN(c3ccccc3)C(c3ccc(OC)cc3)=CC2=C(Br)C1=O (stereo not given)	-0.545% (inactive)
COC(=O)CC=C[C@@H](C)[C@H](OC)c1cc(F)ccc1Br	-1.94% (inactive)
COC(=O)[C@@H]1[C@@H](C)N(CCc2cc(OC)c(OC)c(OC)c2)C(=O)N[C@H]1c1ccccc1	4.5% (inactive)
COc1cccc([C@@H]2Oc3ccc(Br)cc3C(=O)[C@@H]2OC(=O)Nc2ccc(OC(F)F)cc2)c1	7.34% (inactive)
